Key:
Conditions in all cases: Compound Concentration (nM):1000
FGFR3 = test system: FGFR3
FGFR4 = test system: FGFR4
FGR = test system: FGR
FLT1 = test system: FLT1
FLT3(D835H) = test system: FLT3(D835H)
FLT3(D835V) = test system: FLT3(D835V)
FLT3(D835Y) = test system: FLT3(D835Y)
FLT3(ITD) = test system: FLT3(ITD)
FLT3(ITD,D835V) = test system: FLT3(ITD,D835V)
FLT3(ITD,F691L) = test system: FLT3(ITD,F691L)
FLT3(K663Q) = test system: FLT3(K663Q)
FLT3(N841I) = test system: FLT3(N841I)
FLT3(R834Q) = test system: FLT3(R834Q)
FLT3-autoinhibited = test system: FLT3-autoinhibited
FLT3 = test system: FLT3
FLT4 = test system: FLT4
FRK = test system: FRK
FYN = test system: FYN
GAK = test system: GAK
GCN2(Kin.Dom.2,S808G) = test system: T1, GCN2(Kin.Dom.2,S808G)
T1 construct: gene EIF2AK4
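Further: KINOMEscan scanMAX binding as percent activity remaining versus control; lower means stronger binding.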

SMILES | Percent Control (FGFR3) [%] | Percent Control (FGFR4) [%] | Percent Control (FGR) [%] | Percent Control (FLT1) [%] | Percent Control (FLT3(D835H)) [%] | Percent Control (FLT3(D835V)) [%] | Percent Control (FLT3(D835Y)) [%] | Percent Control (FLT3(ITD)) [%] | Percent Control (FLT3(ITD,D835V)) [%] | Percent Control (FLT3(ITD,F691L)) [%] | Percent Control (FLT3(K663Q)) [%] | Percent Control (FLT3(N841I)) [%] | Percent Control (FLT3(R834Q)) [%] | Percent Control (FLT3-autoinhibited) [%] | Percent Control (FLT3) [%] | Percent Control (FLT4) [%] | Percent Control (FRK) [%] | Percent Control (FYN) [%] | Percent Control (GAK) [%] | Percent Control (GCN2(Kin.Dom.2,S808G)) [%]
COc1ccc2c(-c3ccnc(Nc4cccc(OC(F)(F)F)c4)n3)cnn2n1 [GW810372X] | 100 | 100 | 96 | 73 | 0 | 46 | 55 | 49 | 65 | 89 | 30 | 55 | 73 | 86 | 23 | 100 | 100 | 100 | 66 | 85
O=C(Nc1n[nH]c2nc(-c3ccc(O)cc3)c(Br)cc12)C1CC1 [SB-725317] | 100 | 100 | 100 | 89 | 29 | 2.9 | 33 | 68 | 35 | 37 | 66 | 100 | 72 | 96 | 64 | 84 | 100 | 100 | 81 | 96
COc1cccc(-n2ncc3c(N/N=C/c4ccncc4)ncnc32)c1 [GW784752X] | 100 | 100 | 72 | 100 | 22 | 4 | 48 | 67 | 10 | 55 | 75 | 36 | 77 | 85 | 76 | 100 | 100 | 75 | 48 | 65
Cl.O=S1CCN(Cc2ccc(-c3ccc4ncnc(Nc5ccc(OCc6ccccc6)c(F)c5)c4c3)o2)CC1 [GW576924A] | 100 | 100 | 100 | 100 | 100 | 99 | 83 | 100 | 100 | 100 | 93 | 100 | 100 | 87 | 90 | 100 | 100 | 100 | 100 | 100
COc1ccc(COc2ccc(Cc3cnc(N)nc3N)cc2OC)cc1 [GW632580X] | 95 | 98 | 81 | 98 | 100 | 100 | 81 | 87 | 100 | 99 | 79 | 75 | 97 | 99 | 100 | 90 | 100 | 100 | 95 | 100
COC(=O)Nc1nc2ccc(Oc3ccc(NC(=O)Nc4cc(C(F)(F)F)ccc4F)cc3)cc2s1.Cl [GW693917A] | 70 | 91 | 71 | 3 | 2.3 | 13 | 24 | 4.3 | 83 | 44 | 1 | 89 | 11 | 65 | 2.4 | 2.4 | 15 | 52 | 97 | 100
CC1=C(C(=O)Nc2ccc3[nH]ncc3c2)C(c2ccc(Cl)c(Cl)c2)CC(=O)N1 (stereo not shown) [GSK299115A] | 84 | 57 | 86 | 100 | 100 | 75 | 87 | 100 | 80 | 94 | 78 | 100 | 93 | 100 | 100 | 100 | 63 | 70 | 95 | 100
NS(=O)(=O)c1ccc(Nc2ncc(-c3ccccc3)o2)cc1 [GW572399X] | 100 | 100 | 98 | 100 | 70 | 8.5 | 80 | 53 | 29 | 42 | 9.2 | 21 | 14 | 2 | 11 | 100 | 100 | 100 | 99 | 80
NS(=O)(=O)c1ccc(N/N=C2\C(=O)Nc3ccc(C(=O)NCc4ccncc4)cc32)cc1 [GW300657X] | 82 | 100 | 100 | 80 | 52 | 0 | 46 | 64 | 0.6 | 17 | 92 | 50 | 68 | 74 | 82 | 77 | 100 | 96 | 66 | 100
CCS(=O)(=O)c1ccc(OC)c(Nc2ncc(-c3cccc(F)c3)o2)c1 [GW621970X] | 11 | 87 | 24 | 45 | 0.6 | 0 | 39 | 5.8 | 0 | 25 | 7.9 | 56 | 29 | 7.9 | 5 | 5 | 16 | 26 | 63 | 71
Cl.c1ccc(Cc2nc3ccc(Nc4ncnc5ccccc45)cc3[nH]2)cc1 [GR269666A] | 100 | 100 | 100 | 100 | 100 | 83 | 97 | 100 | 100 | 100 | 90 | 100 | 100 | 86 | 72 | 100 | 100 | 100 | 100 | 100
Cl.O=C(Nc1ccc(Oc2ccc3[nH]c(NC(=O)c4ccccc4)nc3c2)cc1)Nc1cc(C(F)(F)F)ccc1F [GW709042A] | 100 | 100 | 82 | 5.1 | 2.8 | 28 | 14 | 3.7 | 95 | 56 | 2.6 | 0 | 15 | 90 | 2.4 | 12 | 71 | 100 | 100 | 84
Cc1cc(O)cc(C)c1/C=C/c1cncc(C(N)=O)c1 [GW435821X] | 100 | 100 | 64 | 100 | 77 | 31 | 75 | 100 | 100 | 100 | 99 | 100 | 81 | 100 | 95 | 100 | 45 | 70 | 75 | 100
COc1cc2ncn(-c3cc(O[C@H](C)c4ccccc4Cl)c(C(N)=O)s3)c2cc1OC [GSK237701A] | 57 | 100 | 67 | 69 | 11 | 0 | 28 | 33 | 5.9 | 21 | 6.5 | 3.3 | 14 | 95 | 21 | 9.4 | 100 | 100 | 17 | 31
COc1cc(C=NNc2ncnc3c2cnn3-c2ccccc2)ccc1O [GW513184X] | 100 | 100 | 80 | 100 | 12 | 3 | 9.4 | 30 | 16 | 46 | 63 | 27 | 72 | 100 | 34 | 97 | 100 | 90 | 100 | 49
NS(=O)(=O)c1ccc(N/N=C2\C(=O)Nc3ccc(C(=O)NCCc4c[nH]cn4)cc32)cc1 [GW300660X] | 100 | 100 | 100 | 100 | 52 | 0.8 | 62 | 80 | 1.8 | 4.1 | 100 | 100 | 45 | 100 | 90 | 100 | 100 | 100 | 100 | 100
COc1ccc2[nH]c3c4[nH]c5ccc(OC)cc5c4c4c(c3c2c1)C(=O)NC4=O [GW296115X] | 93 | 85 | 68 | 79 | 12 | 4 | 16 | 2.1 | 0 | 3.6 | 9.7 | 0 | 6.3 | 53 | 28 | 71 | 88 | 84 | 0.3 | 74
CC1=C(C(=O)Nc2ccc3[nH]ncc3c2)C(c2ccc3ccccc3c2)CC(=O)N1 (stereo not shown) [GSK270822A] | 73 | 58 | 76 | 89 | 94 | 65 | 78 | 100 | 73 | 79 | 100 | 80 | 98 | 100 | 89 | 100 | 61 | 83 | 90 | 100
COc1cc(N2CCN(C(C)C)CC2)ccc1Nc1nc(Nc2ccc(F)cc2C(=O)NC[C@@H](O)CO)c2cc[nH]c2n1 [GSK1392956A] | 97 | 95 | 81 | 94 | 100 | 69 | 68 | 88 | 79 | 40 | 100 | 74 | 100 | 95 | 78 | 85 | 100 | 100 | 6.9 | 48
COc1cccc(-c2c[nH]c3c(N/N=C/c4ccncc4)ncnc23)c1 [GW814408X] | 100 | 100 | 43 | 83 | 27 | 7.5 | 16 | 21 | 3.9 | 43 | 76 | 12 | 19 | 66 | 26 | 90 | 100 | 66 | 11 | 8.3

— PMC7826789 (International Journal of Molecular Sciences, 2021)
